According to PubChem BioAssay (NCI):
Compounds without any hit were thinned out: in the full panel of roughly 83,000, 20% have a hit.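 Method: cells in 96-well plates; compound added at one concentration; 48 h incubation; percent growth measured; values under 10 scored active.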 Unmarked numbers belong to inactive results. Active and inactive are the calls of the source.

Columns and labels:
Test in all cases: NCI-60 one-dose screen, 48 h (100 = growth as untreated, 0 = no growth, -100 = all killed)
Settings in all cases: 10 µM
[1] = test system: NCI-H23 lung
[2] = test system: NCI-H226 lung
[3] = test system: HOP-62 NSCLC
[4] = test system: NCI-H460 lung
[5] = test system: HOP-92 NSCLC
[6] = test system: NCI-H522 lung
[7] = test system: A549/ATCC NSCLC
[8] = test system: 786-0 renal
[9] = test system: COLO 205 colon

Row | Structure (SMILES) | growth [1] | growth [2] | growth [3] | growth [4] | growth [5] | growth [6] | growth [7] | growth [8] | growth [9]
1 | Nc1ccn(Cc2nnc(CCC(=O)c3nc4ccccc4[nH]3)o2)c(=O)n1 | 74.5% | 73.7% | 82% | 34.6% | 66.1% | 84.2% | 63.8% | 97.2% | 103%
2 | CCCN(CCC)C(=O)[C@H](CC)[C@@H]1CC[C@@H](C)[C@@H]([C@H](C)[C@@H](O)[C@@H](C)C(=O)[C@H](CC)C2O[C@]3(C=C[C@@H](O)[C@]4(CC[C@@](C)([C@H]5CC[C@](O)(CC)[C@H](C)O5)O4)O3)[C@H](C)C[C@@H]2C)O1 (some centres not stated) | -9.41% (active) | -2.4% (active) | 14.2% | 1.15% (active) | -21.1% (active) | -11.1% (active) | 16.6% | 15.8% | -64.2% (active)
3 | COc1cc(C(=O)/C=C/c2c[nH]c3ccccc23)cc(OC)c1OC | 16.1% | 55.6% | 41.1% | 8.04% (active) | 39.2% | -27% (active) | 17.7% | 12.2% | -65.1% (active)
4 | CC(C)(C)c1nn(-c2ccccc2)c2c1CC1(CN2Cc2ccc(Cl)cc2)C(=O)c2ccccc2C1=O | 80.8% | 81.9% | 102% | 90.7% | 54.8% | 80.3% | 70.7% | 86.7% | 117%
5 | COc1cc(C(=O)/C(C)=C/c2c[nH]c3ccccc23)cc(OC)c1OC | 32.3% | 61.7% | 39.2% | 9.7% (active) | 47.1% | -19.4% (active) | 11.6% | 11% | -39.2% (active)
6 | N#CCc1csc(Cc2ccccc2)n1 | 97.2% | 101% | 104% | 102% | 117% | 88.9% | 95.1% | 108% | 117%
7 | COc1ccc(C(=O)N/N=C/c2cc(C(F)(F)F)ccc2Cl)cc1 | 81.3% | 82.3% | 107% | 99.8% | 90.2% | 82.1% | 97.4% | 104% | 104%
8 | O=C(CCCSc1nc(-c2ccc(Cl)cc2)cc(-c2ccc(Cl)cc2)n1)NO | 13.2% | 2.42% (active) | 15.4% | 0.534% (active) | 28% | 6% (active) | 10.2% | 6.25% (active) | 9.44% (active)
9 | CCOC(=O)c1cc(C(=O)c2ccc(OC)c(OC)c2)n2c1ccc1ccc3cccnc3c12 | 39.2% | 64.4% | 29.8% | 11% | 18.9% | 0.908% (active) | 36.8% | 33.3% | -2.29% (active)
10 | Cc1c(C(N)=O)sc2c1c(=O)n(Cc1ccccc1)c1nnc(-c3ccc(Br)cc3)n21 | 39% | 26.6% | 37.7% | 4.4% (active) | 43.4% | 47.9% | 10.1% | -15.5% (active) | 16.8%
11 | O=C(NCCCNS(=O)(=O)c1ccc(Cl)cc1)Nc1ccc(-n2cc(-c3ccncc3)c(-c3ccc(Cl)c(O)c3)n2)cc1 | 42% | 41% | 76.4% | 13.7% | 37.3% | 40.6% | 28.4% | 1.59% (active) | 16.4%
12 | COc1cc(-c2nn(-c3cccc(NC(=O)NCCNC(=O)c4ccccc4)c3)cc2-c2ccncc2)ccc1Cl | 19.7% | 9.31% (active) | 26.4% | 13.5% | -0.717% (active) | 0.745% (active) | 24.2% | -50.6% (active) | 2.08% (active)
13 | O=S(=O)(Oc1ccc(-c2ccc3sccc3c2)cc1)c1ccccc1 | 89% | 92.5% | 113% | 103% | 111% | 87.3% | 100% | 100% | 109%
14 | O=C(CCCSc1nc(-c2ccccc2)cc(-c2ccc(Cl)cc2)n1)NO | 9.38% (active) | 10.6% | 12.5% | -9.81% (active) | 32.9% | 7.31% (active) | 5.6% (active) | 9.83% (active) | 10.1%
15 | COc1ccc(-c2cc(-c3ccccc3)nc(SCCCC(=O)NO)n2)cc1 | -33.3% (active) | -8.31% (active) | -20% (active) | -10.3% (active) | -13.4% (active) | -7.67% (active) | -2.46% (active) | -13.5% (active) | -22.6% (active)
16 | Oc1ccc(-c2[nH]c3ccccc3c2-c2nc3ccccc3o2)cc1 | 77.8% | 78.5% | 67.9% | 86.6% | 67.8% | 60.9% | 58% | 75% | 59.1%
17 | CC(=O)COc1ccc(Cl)cc1Cl | 106% | 93% | 110% | 110% | 91% | 107% | 107% | 103% | 114%
18 | CN(C)CCOc1cccc(-c2nc3sccn3c2-c2ccnc(S(C)(=O)=O)n2)c1 | 100% | 92.3% | 79% | 94.9% | 53.7% | 103% | 97.9% | 95.9% | 106%
19 | CC[C@@H](C(=O)[C@H](C)[C@H](O)[C@@H](C)[C@H]1O[C@H]([C@@H](CC)C(=O)O)CC[C@H]1C)C1O[C@]2(C=C[C@@H](O)[C@]3(CC[C@@](C)([C@H]4CC[C@](O)(CC)[C@H](C)O4)O3)O2)[C@H](C)C[C@@H]1C (some centres not stated) | 13.4% | 21.4% | 36.9% | 11.4% | 24% | -4.35% (active) | 20.8% | 27.1% | 8.73% (active)
20 | CNS(=O)(=O)Oc1ccc(-c2ccc3occc3c2)cc1 | 95.1% | 93.8% | 102% | 104% | 91.8% | 84% | 93.3% | 99.1% | 111%
21 | O=C(Nc1cccc2c1CCCC2)c1cc2ccccc2cc1O | 3.43% (active) | 35.1% | 69.9% | 27.3% | -20.6% (active) | 18.8% | 33.8% | 43.7% | 92.3%
22 | COc1ccc2c(c1)OC(N)=C(C#N)C2c1cc(OC)c(OC)c(OC)c1 (configuration not stated) | 16.3% | 54.2% | 38.9% | 1.65% (active) | -0.922% (active) | -27.9% (active) | 16.2% | 15.2% | -48.6% (active)
23 | COc1cc(-c2nn(-c3cccc(NC(=O)NCCNC(=O)c4cccc(C(F)(F)F)c4)c3)cc2-c2ccncc2)ccc1Cl | 57% | 70.8% | 59.6% | 18.7% | 42.5% | 24.4% | 31.3% | 17.4% | 39.7%
24 | COc1ccc(-c2cc(-c3ccc(Cl)cc3)nc(SCCCCCCC(=O)NO)n2)cc1OC | 42.7% | 69.3% | 62.4% | 19.7% | 40.6% | 45.4% | 58.5% | 51.3% | 66.4%
25 | C=C(C)[C@@H]1CC[C@]2(COCCC#N)CC[C@]3(C)[C@H](CC[C@@H]4[C@@]5(C)Cc6c([nH]c7ccccc67)C(C)(C)[C@@H]5CC[C@]43C)[C@@H]12 | 90.6% | 94.5% | 105% | 84.9% | 107% | 87% | 99.8% | 101% | -42.8% (active)
26 | C(=N\Nc1ncnc2sc3c(c12)CCNC3)/c1cccc2ccccc12 | 98.9% | 97.1% | 79.9% | 62.8% | 93.4% | 97% | 67.6% | 59.5% | 63.5%
27 | COc1cc(/C=C/c2cc(/C=C/c3ccc(O)c(OC)c3)nc(N)n2)ccc1O | -2.79% (active) | 11.7% | 4.85% (active) | 5.54% (active) | -21.2% (active) | -41.3% (active) | 10.1% | -58.9% (active) | -50.4% (active)
28 | O=C(Nc1ccc2c(O)cc(S(=O)(=O)O)cc2c1)c1ccc([N+](=O)[O-])cc1 | 100% | 96.2% | 83.3% | 107% | 89.8% | 84.7% | 79.3% | 98.6% | 91.8%
